{"source": "the OligoGym collection"}
{"target": "GHR", "assay": "pooled miR-30 sensor sort-seq; sequence = guide strand", "details": "shRNA"}
{"sequence": "TTAGCTTGATACAATAAGGTAT", "sensor-assay potency score (higher = more potent)": 0.218}
{"sequence": "TTTCTGAATATCTGCATTGCGT", "sensor-assay potency score (higher = more potent)": -0.999}
{"sequence": "TAATCTTTGGAACTGGAACTGG", "sensor-assay potency score (higher = more potent)": -0.523}
{"sequence": "TAGAAGTCTGTCTGTGTCTGAT", "sensor-assay potency score (higher = more potent)": -0.00194}
{"sequence": "TCATACTCCAGAACCATCCATC", "sensor-assay potency score (higher = more potent)": -0.368}
{"sequence": "TTCATCAACAGAGAAACACTTT", "sensor-assay potency score (higher = more potent)": 0.81}
{"sequence": "TATGAATGGAGGTATAGTCTGG", "sensor-assay potency score (higher = more potent)": 0.0222}
{"sequence": "TGAACTTGGATTGCTTAGCTGA", "sensor-assay potency score (higher = more potent)": 0.127}
{"sequence": "TTCTGGTATAGAACAGCTGTAT", "sensor-assay potency score (higher = more potent)": -1.1}
{"sequence": "TAGCTCAATAAATTCAACCCAA", "sensor-assay potency score (higher = more potent)": -0.0787}
{"sequence": "TTAGAAGTCTGTCTGTGTCTGA", "sensor-assay potency score (higher = more potent)": 0.716}
{"target": "GHSR", "assay": "pooled miR-30 sensor sort-seq; sequence = guide strand", "details": "shRNA"}
{"sequence": "TTGGAAAATAAATATCGCCCTA", "sensor-assay potency score (higher = more potent)": -0.35}
{"sequence": "TTGCAGTACTGGCTGATCTGAG", "sensor-assay potency score (higher = more potent)": -0.301}
{"sequence": "TTGAACCCCGGCTCTTCGCTGG", "sensor-assay potency score (higher = more potent)": -0.129}
